Screening results from PubChem BioAssay.
Sampled rows, rich in hits. Any-hit rate of the full collection: about 3.9%.
Tb PFK block – blocks T. brucei phosphofructokinase; T. brucei PFK, ADP-Glo luminescence; 0.17% of 330,000 active; AID 485367; Potency, µM (doses to about 57.5 µM), without a hit: at the highest dose activity, negative = inhibition, hits mostly inhibitors;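 further: 0% = uninhibited 1x PFK enzyme wells and -100% = no-enzyme wells; nearly all actives have a fitted effect of over 60% in size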
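Luminescent ADP detection (ADP-Glo, two-step: ATP depletion then ADP-to-ATP conversion for luciferase) reported PFK activity after 45 min room-temperature reaction of 1.25 nM enzyme with 0.5 mM F6P and 0.1 mM ATP at pH 8.0.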
PLK1 PBD block – PLK1 (human) polo-box domain binding inhibition. P53350. Plk1 PBD binding of FITC phosphopeptide, fluorescence polarization. Potency, µM, without a hit: max response, negative = inhibition, most hits filed as inhibitors. 2.8% of 360,000 active. AID 720504; further: series mostly up to about 57 µM; on the % scale 0 is the no-effect control and ±100 the full control effect; nearly all actives have a fitted effect of over 65% in size
Target sequence (P53350 whole entry, looked up, the tested form may be a part): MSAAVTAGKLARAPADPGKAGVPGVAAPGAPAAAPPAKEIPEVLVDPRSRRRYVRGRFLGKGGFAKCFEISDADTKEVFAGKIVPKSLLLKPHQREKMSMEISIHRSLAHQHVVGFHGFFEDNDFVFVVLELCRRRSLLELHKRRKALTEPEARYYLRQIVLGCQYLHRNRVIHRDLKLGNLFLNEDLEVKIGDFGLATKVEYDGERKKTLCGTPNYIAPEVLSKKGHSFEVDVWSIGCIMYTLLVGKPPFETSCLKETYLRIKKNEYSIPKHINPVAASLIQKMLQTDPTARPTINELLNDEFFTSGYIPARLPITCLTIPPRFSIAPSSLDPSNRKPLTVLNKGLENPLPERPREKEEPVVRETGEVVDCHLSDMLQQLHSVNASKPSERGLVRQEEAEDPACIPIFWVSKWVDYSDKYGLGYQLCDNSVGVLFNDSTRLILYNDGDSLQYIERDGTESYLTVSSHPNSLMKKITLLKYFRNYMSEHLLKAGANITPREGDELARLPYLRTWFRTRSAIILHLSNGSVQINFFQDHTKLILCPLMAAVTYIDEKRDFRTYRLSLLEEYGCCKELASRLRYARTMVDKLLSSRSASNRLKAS
BRCA1 expr up – BRCA1 expression activation; MCF7-BRCA1-FFLuc reporter, luminescence, 48 h; response scale: scaled: vehicle 0%, 10 µM genistein 100%; Potency, µM (top dose mostly 46.1 µM), for inactives: top-dose activation, most hits filed as activators; 1.1% of 380,000 active; AID 624202; further: nearly all actives have a fitted effect of over 80% in size
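Reporter cells (MCF7, BRCA1 promoter-firefly luciferase) received library compounds across a concentration series for 48 h. End-point luminescence was measured and concentration-effect curves derived after normalization.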
VDR inhibitor – vitamin D3 receptor (human) inhibition. P11473. VDR-SRC2-3 peptide fluorescence polarization, 2 h. Potency, µM, inactives show max response, negative = inhibition, hits mostly inhibitors. 0.93% of 400,000 active; further: on the % scale 0 is the no-effect control and ±100 the full control effect
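VDR–SRC2-3 interaction, FP format. Cmpds 23 nl via pintool, brief spin, 2 h ambient incubation.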
* hit, by the source's call; u = inconclusive; x = no result given. The call rests on the fitted dose curve; in most records, active means well fitted curve in the direction sought with a large enough effect; inconclusive means small, poorly fitted or top-dose-only effect, or another doubt; inactive means no such curve, though single readings can be large; an effect the other way counts as inactive or inconclusive. Potency means the concentration at half of the fitted maximal effect.

SMILES	Tb PFK block	PLK1 PBD block	BRCA1 expr up	VDR inhibitor
Cc1ccc(/C=N/NC(=O)c2ccc3c(c2)OCCO3)s1	-3%	-3%	2.5µM*	-5%
O=C(CSc1nnc(-c2ccccc2Cl)o1)N1CCCC1	0%	-5%	7.1µM*	-8%
Cc1[nH][nH]c(=O)c1C(c1ccc(Br)cc1)c1c(C)[nH][nH]c1=O	-4%	u	12%	u
COc1ccccc1OCC(O)CN1C(=O)NC(C)(C)C1=O (centres undefined)	0%	27µM*	2%	-16%
O=C(COc1ccc(Cl)cc1Cl)NNC(=S)NCc1ccco1	-5%	-28%	63%	6%
CC(C)(C)c1ccc(C(=O)CS(=O)(=O)c2ccccc2)cc1	-2%	-14%	4µM*	2%
Cc1ccc(NC(=O)CCCN2C(=O)c3cccc4cccc(c34)C2=O)cc1	-4%	27µM*	-26%	-22%
CCCCC(CC)COC(=O)CC(C(=O)OCC(CC)CCCC)S(=O)(=O)O (centres undefined)	x	x	x	25µM*
Fc1ccc(C(c2ccc(F)cc2)N2CCN(CC=Cc3ccccc3)CC2)cc1	x	x	x	-10%
CCOC(=O)C(C)N1c2cccc3cccc(c23)S1(=O)=O (centres undefined)	x	-4%	-1%	x
NS(=O)(=O)c1ccc(CCNc2nc3c(-c4cccc(F)c4)nnn3c3ccc(Cl)cc23)cc1	x	x	-39%	-8%
Cc1cc(C(=O)NN)c2cc(Br)ccc2n1	7%	2%	-32%	-11%
CCSc1nc2c(c(=O)[nH]c(=O)n2C)n1CC(O)COc1ccccc1C (centres undefined)	-3%	27µM*	-29%	-27%
CCOc1ccc2oc(-c3ccccc3)c(C(N)=O)c2c1	2%	-5%	49%	5%
O=C(NNC(=O)c1ccccc1[N+](=O)[O-])c1ccccc1[N+](=O)[O-]	-17%	27µM*	7%	-7%
Fc1ccc(CSc2ncnc3c2ncn3C2CCCCO2)cc1 (centres undefined)	x	6%	7.1µM*	11%
CC(C)(C)c1ccc(OCC(=O)N2CCCCCC2)c(Br)c1	0%	-9%	17%	9%
COc1ccc(CN2CCCN(S(=O)(=O)c3ccc(Br)cc3)CC2)cc1	-6%	27µM*	-36%	-23%
CC(=O)c1c(C)[nH]c2ccc(OCC(O)CNCCc3ccccc3)cc12 (centres undefined)	x	x	9%	x
O=C(c1cc(COc2ccc(F)cc2Cl)on1)N1CCCCCCC1	-7%	19µM*	76%	u
CC(C)(C)NCC(O)COCc1ccc(Cl)cc1 (centres undefined)	-2%	24µM*	2%	-18%
CN(Cc1ccc(OC(F)F)cc1)C(=O)c1cccc(S(=O)(=O)N2CCN(c3ccccc3)CC2)c1	x	1%	-32%	-4%
N/C(=N\OC(=O)c1ccc2c(c1)OCO2)c1ccncc1	-16%	-1%	4.5µM*	5%
CC(=O)c1ccc(NC(=O)C2(c3ccccc3)CC2(Cl)Cl)cc1 (centres undefined)	0%	1%	10µM*	12%
COc1ccccc1CNC(=O)CSC1=NCCS1	-15%	u	50%	u
SMILES	Tb PFK block	PLK1 PBD block	BRCA1 expr up	VDR inhibitor
Cc1cc(C)n2nc(CNS(=O)(=O)c3cccc([N+](=O)[O-])c3)nc2n1	2%	3%	10%	-3%
O=C(Oc1ccc(C(=S)N2CCOCC2)cc1)c1ccccc1F	-7%	21µM*	-7%	u
O=C(/C=C/c1ccccc1)N/C(=C/c1ccccc1)C(=O)NCCO	0%	-2%	-21%	6%
O=C1c2ccc(Oc3cccc([N+](=O)[O-])c3)cc2C(=O)N1c1ccccn1	27%	11µM*	-2%	u
O=C(Cc1ccccc1)c1ccc(N2CCOCC2)cc1	x	-7%	11µM*	-16%
CC(=O)N1CCC[C@@]2(CCN(c3ccncc3)C2)C1	x	x	x	-11%
c1ccc(CSc2nccc(-c3ccco3)n2)cc1	x	-19%	77%	-13%
O=C(c1ccc(F)cc1)N1CCN(C(=O)c2ccc([N+](=O)[O-])cc2)CC1	-6%	-10%	-4%	-1%
COc1cccc(C2=N/C(=C\N(C)C)C(=O)O2)c1	-2%	17µM*	11µM*	-13%
O=C1CC[C@H](C(=O)O)N1	x	x	x	0%
CCc1ccccc1NC(=O)c1cccc(NC(=O)/C=C/c2ccco2)c1	-13%	-4%	40%	-18%
Cc1cccc(NCc2ccc(O)c3ncccc23)c1	-1%	3.4µM*	-35%	-14%
c1ccc(-c2cnc(CSc3ncnc4sccc34)o2)cc1	-27%	u	33%	8%
CCc1ccc(CNC(=O)c2cnc3sc4cc(OC)ccc4n3c2=O)cc1	x	x	x	-7%
O=C(Cc1ccc(Cl)cc1)Nc1ccc(Br)cn1	u	5%	13µM*	20%
N#Cc1ccccc1OCc1nnc(-c2ccccc2Br)o1	-14%	-5%	u	14%
O=C(N/N=C/c1ccc(O)c(Br)c1)c1cc2c(ccc3ccccc32)o1	0%	-6%	1%	8%
CCOc1ccc(C(=O)Oc2c(Sc3ccccc3)c(C)nn2C(C)(C)C)cc1OCC	x	x	x	-13%
Cc1ccc(C)c(NC(=O)C(Cc2ccccc2)N2Cc3ccccc3C2=O)c1 (centres undefined)	x	x	x	34%
COc1ccc(-c2noc(N3CCC(C(=O)Nc4cccc(C)c4C)CC3)n2)cc1	x	x	x	15%
CCC(=O)Nc1ccccc1Oc1ccccc1	-1%	24µM*	73%	-23%
Cc1nn(C)c(C)c1CCC(=O)N1CCCC(C(=O)c2cccc(OC(C)C)c2)C1 (centres undefined)	-6%	27µM*	1%	-24%
Oc1ccccc1N1CCN(c2nnnn2-c2ccccc2)CC1	2%	30µM*	13%	u
Cc1ccc(OCCn2c(=O)sc3ccccc32)cc1	2%	-7%	5.6µM*	-9%
CC(=O)Nc1ccc(NC(=O)C(C)OC(=O)c2ccc(OCc3c(C)noc3C)cc2)cc1 (centres undefined)	0%	30µM*	-23%	u
SMILES	Tb PFK block	PLK1 PBD block	BRCA1 expr up	VDR inhibitor
Cc1sc(NC(=O)CCC(=O)O)c(C(N)=O)c1-c1ccccc1	-14%	13µM*	-1%	u
Cc1ccc(SCc2c(C#N)c3ccccc3n2C)cc1	-6%	5.3µM*	54%	-13%
CCOC(=O)c1c(C)[nH]c(C)c1S(=O)(=O)N1CCC(C(=O)N2CCN(c3ccccc3)CC2)CC1	x	x	x	16%
Cc1cc(Cl)ccc1NC(=O)CCS(=O)(=O)c1ccc2c(c1)CC(C)N2C(=O)C1CC1 (centres undefined)	x	x	x	6%
Cc1cccc(OCC(=O)OCC(=O)Nc2sccc2C(N)=O)c1	0%	-4%	0%	27%
CN(C)c1ccc(/C=N/NC(=O)c2nonc2N)cc1[N+](=O)[O-]	5%	27µM*	-20%	-17%
COCCOC(=O)/C(=C/c1ccc(OC(=O)c2ccccc2)cc1)C(C)=O	-5%	21µM*	-21%	22µM*
O=C(CNC(=O)c1ccco1)N=Nc1c(O)n(CCc2ccccc2)c2ccccc12	13%	-2%	-66%	-3%
